# Measured values published in PubChem BioAssay (NCATS).
# Results filed as inconclusive are left out. Entries that show only a call come without a potency. Active and inactive are the calls of the source. Calls follow the shape of the dose curve; as a rule, active = well fitted curve in the direction sought with a large enough effect; inconclusive = small, poorly fitted or top-dose-only effect, or another doubt; inactive = no such curve, though single readings can be large; an effect the other way counts as inactive or inconclusive.
# Assays:
# MCC-13 = assay: qHTS assay to identify novel small-molecules to repurpose for Merkel cell carcinoma treatment (AID 1296009); conditions: MCC and control cell lines, CellTiter-Glo viability, 72 h; series mostly up to 46 µM; also: nearly all actives have a fitted effect of over 60% in size
# How it was run: (§1)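 72 hr, 37 degree celsius; NPC 8-pt / MIPE 11-pt dose response; compound pinned in DMSO; CellTiter-Glo, 10 min RT, luminescence; normalized to no-cell and DMSO controls.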
# MKL-1 = assay: as above; conditions: MCC and control cell lines, CellTiter-Glo viability, 72 h; series mostly up to 46 µM
# How it was run: as §1
# WaGa = assay: as above; conditions: MCC and control cell lines, CellTiter-Glo viability, 72 h; series mostly up to 46 µM
# How it was run: as §1
# MCC-26 = assay: as above; conditions: MCC and control cell lines, CellTiter-Glo viability, 72 h; series mostly up to 46 µM
# How it was run: as §1
# MKL-2 = assay: as above; conditions: MCC and control cell lines, CellTiter-Glo viability, 72 h; series mostly up to 46 µM
# How it was run: as §1
# UISO = assay: as above; conditions: MCC and control cell lines, CellTiter-Glo viability, 72 h; series mostly up to 46 µM
# How it was run: as §1
# CASKI = assay: Primary qHTS to identify gynecologic anti-cancer compounds using libraries of approved drugs and bioactive compounds (AID 1345084); conditions: Gynecologic cancer cell panel viability, ATPlite luminescence, 48 h; series mostly up to 57.5 µM; also: nearly all actives have a fitted effect of over 55% in size
# How it was run: (§2)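 48 h compound exposure at 37 C, 5% CO2; five-point qHTS. ATPlite luminescence readout of cell ATP.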
# HeLa = assay: as above; conditions: Gynecologic cancer cell panel viability, ATPlite luminescence, 48 h; series mostly up to 57.5 µM
# How it was run: as §2
# JEG-3 = assay: as above; conditions: Gynecologic cancer cell panel viability, ATPlite luminescence, 48 h; series mostly up to 57.5 µM
# How it was run: as §2
# PA-1 = assay: as above; conditions: Gynecologic cancer cell panel viability, ATPlite luminescence, 48 h; series mostly up to 57.5 µM
# How it was run: as §2
# Tov-21-G = assay: as above; conditions: Gynecologic cancer cell panel viability, ATPlite luminescence, 48 h; series mostly up to 57.5 µM
# How it was run: as §2
# C33A = assay: as above; conditions: Gynecologic cancer cell panel viability, ATPlite luminescence, 48 h; series mostly up to 57.5 µM
# How it was run: as §2
# Es-2 = assay: as above; conditions: Gynecologic cancer cell panel viability, ATPlite luminescence, 48 h; series mostly up to 57.5 µM
# How it was run: as §2
# Hek293T = assay: as above; conditions: Gynecologic cancer cell panel viability, ATPlite luminescence, 48 h, control line for the selectivity index; series mostly up to 57.5 µM
# How it was run: as §2
# OV90 = assay: as above; conditions: Gynecologic cancer cell panel viability, ATPlite luminescence, 48 h; series mostly up to 57.5 µM
# How it was run: as §2
# SKOV3 = assay: as above; conditions: Gynecologic cancer cell panel viability, ATPlite luminescence, 48 h; series mostly up to 57.5 µM
# How it was run: as §2
# Potency is read from the fitted curve at half-maximal effect.
compound,measurement,setting,value
CCC(=O)NC[C@H](Cc1ccc(OCCc2nc(-c3ccccc3)oc2C)cc1)NC(C)=CC(=O)c1ccc(C(F)(F)F)cc1,Potency,MCC-13,inactive
same,Potency,MKL-1,7.43 µM (active)
same,Potency,WaGa,4.69 µM (active)
CNC(=O)c1ccccc1Sc1ccc2c(C=Cc3ccccn3)n[nH]c2c1,Potency,MCC-26,inactive
same,Potency,WaGa,11.8 µM (active)
COc1cc(N2CCC(N3CCN(C)CC3)CC2)ccc1Nc1ncc(Cl)c(Nc2ccccc2S(=O)(=O)C(C)C)n1,Potency,MKL-2,inactive
same,Potency,UISO,inactive
same,Potency,CASKI,7.94 µM (active)
same,Potency,HeLa,3.16 µM (active)
same,Potency,JEG-3,inactive
same,Potency,PA-1,10 µM (active)
same,Potency,Tov-21-G,7.08 µM (active)
CC/C(=C(\c1ccccc1)c1ccc(OCCN(C)C)cc1)c1ccccc1,Potency,MKL-2,26.6 µM (active)
same,Potency,UISO,21.1 µM (active)
same,Potency,C33A,inactive
same,Potency,CASKI,inactive
same,Potency,Es-2,inactive
same,Potency,HeLa,inactive
same,Potency,Hek293T,inactive
same,Potency,JEG-3,inactive
same,Potency,Tov-21-G,inactive
COc1cc2ncnc(Nc3ccc(F)c(Cl)c3)c2cc1OCCCN1CCOCC1,Potency,MCC-26,inactive
same,Potency,MKL-2,13.3 µM (active)
same,Potency,UISO,26.6 µM (active)
same,Potency,C33A,inactive
same,Potency,CASKI,inactive
same,Potency,Es-2,inactive
same,Potency,HeLa,inactive
same,Potency,Hek293T,inactive
same,Potency,JEG-3,inactive
same,Potency,OV90,inactive
same,Potency,PA-1,inactive
same,Potency,SKOV3,10 µM (active)
CN(C[C@@H]1COCCO1)S(=O)(=O)Nc1ccc2ccc3ncc(-c4cnn(C)c4)cc3c(=O)c2c1,Potency,MCC-13,inactive
same,Potency,MKL-1,inactive
same,Potency,WaGa,inactive
same,Potency,CASKI,inactive
same,Potency,Es-2,inactive
same,Potency,HeLa,12.6 µM (active)
same,Potency,Hek293T,inactive
same,Potency,JEG-3,inactive
same,Potency,OV90,inactive
same,Potency,Tov-21-G,20 µM (active)
Cc1ccc(F)c(NC(=O)Nc2ccc(-c3cccc4[nH]nc(N)c34)cc2)c1,Potency,MCC-13,inactive
same,Potency,MKL-2,inactive
same,Potency,WaGa,inactive
O=c1cc(CN2CCOCC2)occ1OCCCCCSc1ccnc2cc(C(F)(F)F)ccc12,Potency,MCC-13,inactive
same,Potency,MKL-1,inactive
same,Potency,MKL-2,inactive
same,Potency,Hek293T,31.6 µM (active)
same,Potency,Tov-21-G,inactive
COc1cc(N2CCC(N3CCN(C)CC3)CC2)ccc1Nc1ncnc(Nc2ccccc2S(=O)(=O)C(C)C)n1,Potency,MKL-2,inactive
same,Potency,WaGa,inactive
same,Potency,HeLa,10 µM (active)
same,Potency,JEG-3,inactive
same,Potency,OV90,8.91 µM (active)
same,Potency,PA-1,7.94 µM (active)
same,Potency,Tov-21-G,12.6 µM (active)
CC(C)C(=O)Nc1ncc(-c2cc(C(F)F)nn2-c2c(Cl)cccc2Cl)s1,Potency,MKL-1,inactive
same,Potency,WaGa,inactive
same,Potency,C33A,inactive
same,Potency,CASKI,inactive
same,Potency,Es-2,inactive
same,Potency,Hek293T,inactive
same,Potency,JEG-3,inactive
same,Potency,OV90,inactive
same,Potency,SKOV3,inactive
CN[C@@H](C)C(=O)N[C@H]1CN(C(=O)CC(C)C)CC[C@H]2CC[C@@H](C(=O)NC(c3ccccc3)c3ccccc3)N2C1=O,Potency,MCC-13,inactive
same,Potency,MKL-2,inactive
same,Potency,C33A,inactive
same,Potency,Es-2,inactive
same,Potency,Hek293T,inactive
same,Potency,JEG-3,inactive
same,Potency,OV90,inactive
same,Potency,SKOV3,7.94 µM (active)
same,Potency,Tov-21-G,5.62 µM (active)
